Each structure is given as a SMILES string. Records with an inconclusive call do not appear. The source made the active and inactive calls. Calls follow the shape of the dose curve; as a rule, active = well fitted cell-killing curve with a large enough effect in the repeat runs; inconclusive = weak or mixed curves, or effect the other way; inactive = flat fitted curve, though single readings scatter.
% is scaled to controls: 0 for no effect and ±100 for the full control effect.

A short description of this test: qHTS RealTime-Glo MT Cell Viability Assay in HEK293 cells - 24 hour (AID 1224886). Also: top concentration of the series differs between compounds; nearly all actives have a fitted effect of over 50% in size. The note with it: RealTime-Glo luminescence; series mostly up to 76.8 µM. The text has this: National Center for Advancing Translational Sciences [NCATS]
NIH Chemical Genomics Center [NCGC]
U.S. Environmental Protection Agency [EPA]
National Institutes of Environmental Health Sciences [NIEHS]
National Toxicology Program [NTP]
U.S. Food and Drug Administration [FDA]
Measure of cell viability is critical in the cell-base assay. Analysis of cell viability is necessary for the characterization of cell responses to cytotoxic drugs and environmental stress. A RealTime-Glo MT Cell Viability Assay to monitor cell viability in real time of continues cell culture during 40 hours of compound treatment was used to screen Tox21 10K library compounds in Hek293 cells. The RealTime-Glo MT Cell Viability Assay is a nonlytic, homogeneous, bioluminescent method to measure cell viability in real time using a simple, plate-based method. The assay involves adding NanoLuc luciferase and a cell-permeant prosubstrate to cells in culture. Viable cells reduce the proprietary prosubstrate to generate a substrate for NanoLuc luciferase. This substrate diffuses from cells into the surrounding culture medium, where it is rapidly used by the NanoLuc Enzyme to produce a luminescent signal. The signal correlates with the number of viable cells, making the assay well suited for cytotoxicity studies.
Tox21 Assay Protocol Summary:
The mixture of Hek293 cell suspension and reagents were dispensed at 600cells/6 ul/well in 1536-well tissue culture treated black solid bottom plates using a Multidrop dispenser. After the assay plates were incubated at a 37 C/5% CO2 incubator for 5 hours, 23 nL of compounds dissolved in DMSO, positive and negative controls was transferred to the assay plate by a pintool work station. The plates were incubated at 37 C for 40 hours. The luminescence intensity were measured at 0h, 8h, 16h, 24h, 32h and 40h time points using ViewLux plate reader during compound treatment.
Background: qHTS replaces the single test concentration by a dilution series.
Turning to `N[C@H]1C(O)O[C@H](CO)[C@@H](O)[C@@H]1O` (stereo not given in full), the result was inactive. In the case of `c1cc2ccc3ccc4ccc5cccc6c(c1)c2c3c4c56`, the activity change, negative = cytotoxicity was 0.461% [at 2.72 µM] (inactive). Regarding `CN(C)CCC[C@@]1(c2ccc(F)cc2)OCc2cc(C#N)ccc21`, the compound was classed as inactive. The same measure, in the same setting: for `CC(C)C(C)C` the value was “inactive”; for `CC(=O)Nc1ccc(S(=O)(=O)Nc2cc(C)on2)cc1`, “inactive”; for `COCCCOc1cc(C[C@@H](C[C@H](N)[C@@H](O)C[C@H](C(=O)NCC(C)(C)C(N)=O)C(C)C)C(C)C)ccc1OC`, “inactive”.

Consider `CCOC(=O)CC`, for which the outcome was inactive. Still for that read-out and setting: for `NCC1CCC(C(=O)Oc2ccc(CCC(=O)O)cc2)CC1` (stereo not given) the value was “inactive”; for `CC(=O)OC/C=C(/C)CCC=C(C)C`, “inactive”; for `C/C(Cl)=C/CCl`, “inactive”. The same measure, in the same setting: the entry for `Cc1ccc(O)c([N+](=O)[O-])c1` is “inactive”; for `CCCC[O][Al]([O]CCCC)[O]CCCC` it is “inactive”; for `O=C(c1ccccc1)c1cccc(O)c1` it is “inactive”. For `CC(C)CC(O)Cc1ccccc1` (stereo not given), the compound was called inactive.

`CCCCCCCCCCCCCCCC(=O)OC`: the activity change, negative = cytotoxicity is -2.1% [at 15.8 µM] (inactive). Regarding `CCCCN(CCCC)CCCCCCN(CCCC)CCCC`, the outcome was inactive. `CCN(CC)CC`: the compound was called inactive.

For `C[Si](C)(C)O[Si](O)(O)O`, the call was inactive.

With `CCCCCCCC(=O)N(C)C`, the compound was called inactive. On the same count and under the same terms, for `O=C(O)/C=C(\CC(=O)O)C(=O)O` the value was “inactive”.

As to `CCOC(=O)CC(C(C)=O)C(C)=O`, the call was inactive. Take `CC12CCCC=C1C(=O)OC2=O` (stereo not given): the result was inactive. The same measure, in the same setting: the entry for `CCOCCOCCOC(C)=O` is “inactive”; for `O=S(=O)(O)CC(O)CCl` (stereo not given) it is “inactive”; for `CC(C)=CCC/C(C)=C\C#N` it is “inactive”.

Take `O=Cc1ccc(C(=O)O)cc1`: the compound was called inactive. As to `Nc1cc(S(=O)(=O)O)ccc1O`, the result was inactive.

Regarding `COc1ccc2cc(CCC(C)=O)ccc2c1`, the outcome was inactive. Same read-out and setting: the entry for `C[C@@H]1CCC[C@H](C)N1CCCC(O)(c1ccccc1)c1ccccn1` (stereo not given in full) is “inactive”; for `O=c1c(O)c(O)c1=O` it is “inactive”. For the compound `N=C(N)N`, the compound was classed as inactive. Still for that read-out and setting: the entry for `Cc1ccc(NC(N)=O)cc1` is “inactive”; for `CC(C)(O)c1ccc(C(C)(C)O)cc1` it is “inactive”; for `N=C(N)S(=O)O` it is “inactive”. On to `CCCCN=C(N)N=C(N)N`, for which the outcome was inactive. Consider `C=C(C)C(=O)OCCOC1CC2CC1C1C=CCC21` (stereo not given), for which the outcome was inactive.

For `CC1=C(O)C(=O)CO1`, the call was inactive. Same read-out and setting: the entry for `CSC(=O)c1cccc2nnsc12` is “inactive”; for `O=S(=O)(O)c1ccc(Cl)cc1` it is “inactive”. The same measure, in the same setting: for `COC(=O)c1ccc(C(=O)O)cc1` the value was “inactive”.
